Test results: PubChem BioAssay (Tox21)
Several values for one entry are separate records, joined by “and”; a condition that tells them apart may be missing. Identical values can stand only once. Unmarked numbers belong to inactive results. Inconclusive results are not listed. Where a call stands in place of a potency, no number is given. Activity calls are given as the source filed them. Unless noted, calls come from the whole dose curve; as a rule, active = well fitted curve in the direction sought with a large enough effect in the repeat runs; inconclusive = weak or mixed curves; inactive = no such curve, though single readings can be large; an effect the other way counts as inactive or inconclusive.

What was measured:
[1] = qHTS assay to identify small molecule agonists of the estrogen receptor alpha (ER-alpha) signaling pathway in the presence of an antagonist - cell viability counter screen (AID 1259386);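 note: series mostly up to about 92 µM; cells exposed to compounds for 22 h at 37 °C before the viability read; nearly all actives have a fitted effect of over 30% in size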
Procedure, shortened: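 Using estrogen-depleted VM7Luc4E2 cells, the 15-concentration compound series was applied together with 10.0nM ICI-182,780 and incubated 22hr at 37C/5% CO2. Cell viability was then scored by CellTiter-Fluor.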

[2] = molecular target: Progesterone receptor (Homo sapiens) (UniProt P06401); assay: qHTS assay to identify small molecule agonists of the progesterone receptor (PR) signaling pathway (AID 1346784; calls by dose curve; note: nearly all actives have a fitted effect of over 30% in size)
Procedure, shortened: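 PR-UAS-bla HEK 293T cells carrying a UAS-driven beta-lactamase reporter were seeded in medium with 2% charcoal-stripped FBS, preincubated 6 hr at 37C, then exposed to compounds in DMSO for 16 hr; agonism was read by LiveBLAzer B/G FRET fluorescence.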

[3] = molecular target: Progesterone receptor (Homo sapiens) (UniProt P06401); assay: qHTS assay to identify small molecule antagonists of the progesterone receptor (PR) signaling pathway (AID 1346795; active = well fitted inhibition curve with a large enough effect in the signal ratio in the repeat runs, not every such curve was filed as active; the % refers to the signal ratio)
Procedure, shortened: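 PR-UAS-bla HEK293T cells carrying a UAS-driven beta-lactamase reporter were plated in medium with 2% charcoal-stripped FBS and rested 6 hr at 37C. Compounds were added with 1 nM R5020 (final) for 16 hr, then FRET substrate loaded 2 hr at room temperature.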

[4] = qHTS assay to identify small molecule antagonists of the progesterone receptor (PR) signaling pathway - cell viability counter screen (AID 1346798); note: series mostly up to about 92 µM; nearly all actives have a fitted effect of over 50% in size
Procedure, shortened: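 PR-UAS-bla HEK293T cells in medium with 2% charcoal-stripped FBS were treated with compounds plus R5020 for 16 hr at 37C. Cell viability was then read by CellTiter-Glo luminescence after 30 min at room temperature in the same wells.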

[5] = qHTS assay to identify small molecule agonists of the progesterone receptor (PR) signaling pathway - cell viability counter screen (AID 1346799; calls by dose curve; note: nearly all actives have a fitted effect of over 45% in size)
Procedure, shortened: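 PR-UAS-bla HEK293T cells, 3,000 per well in medium with 2% charcoal-stripped FBS, were preincubated 6 hr at 37C, then exposed to compounds for 16 hr; viability was read as CellTiter-Glo luminescence after 30 min at room temperature.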

[6] = qHTS assay to identify small molecule antagonists of the TGF-beta/Smad signaling pathway - cell viability counter screen (AID 1346824); note: nearly all actives have a fitted effect of over 50% in size
Procedure, shortened: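 SBE-bla HEK 293T cells, incubated overnight, then compound plus 0.25 ng/mL TGF-beta1 (stock added) for 5 hr at 37 C. Viability was read in the same wells by CellTiter-Glo luminescence after 30 min at room temperature.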

[7] = qHTS assay to identify small molecule agonists of the TGF-beta/Smad signaling pathway - cell viability counter screen (AID 1346829); note: top concentration of the series differs between compounds; nearly all actives have a fitted effect of over 45% in size
Procedure, shortened: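 Here the cytotoxicity of library compounds is measured in SBE-bla HEK 293T cells treated for 5 hr, using CellTiter-Glo added to wells already read for the beta-lactamase reporter.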

[8] = qHTS assay to identify small molecule agonists of the TGF-beta/Smad signaling pathway (AID 1346859; active = well fitted activation curve with a large enough effect in the signal ratio in the repeat runs, not every such curve was filed as active; the % refers to the signal ratio; note: series mostly up to about 77 µM)
Procedure, shortened: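 HEK 293T cells stably carrying a beta-lactamase reporter driven by the Smad binding element were seeded overnight, exposed to DMSO-dissolved compounds for 5 hr at 37 C, 5% CO2, then loaded with FRET substrate for 2 hr at room temperature.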

[9] = molecular target: Thyrotropin-releasing hormone receptor (Homo sapiens) (UniProt P34981); assay: qHTS assay to identify small molecule antagonists of the thyrotropin-releasing hormone receptor (TRHR) signaling pathway (AID 1346877; active = well fitted inhibition curve with a large enough effect in the repeat runs, not every such curve was filed as active; note: series mostly up to about 51 µM)
Procedure, shortened: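 Calcium signal in dye-loaded TRHR/HEK293 cells; compounds added 5 min before TRH (1 nM final); fluorescence monitored 3 min at 1 s steps.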

[10] = molecular target: Thyrotropin-releasing hormone receptor (Homo sapiens) (UniProt P34981); assay: qHTS assay to identify small molecule agonists of the thyrotropin-releasing hormone receptor (TRHR) signaling pathway (AID 1346891; calls by dose curve; note: series mostly up to about 58 µM)
Procedure, shortened: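 TRHR-expressing HEK293 cells were plated 18 h at 37 °C/5% CO2, loaded with calcium dye 2 h at 37 °C, then given compound in DMSO; fluorescence was read kinetically for 3 min at 1 s intervals.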

[11] = Human pregnane X receptor (PXR) small molecule agonists, qHTS cell viability counter screen (AID 1346977); note: nearly all actives have a fitted effect of over 50% in size
Procedure, shortened: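 PXR-Luc HepG2 cells in medium with 5% charcoal-stripped FBS were pre-incubated 5hr, then exposed to compounds for 24hr at 37C. Viability was read in the same wells by CellTiter-Fluor fluorescence, reagent added after 23hr with a 1hr incubation.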

[12] = Caspase-3/7 induction in HepG2 cells by small molecules, qHTS assay (AID 1346978); note: nearly all actives have a fitted effect of over 15% in size
Procedure, shortened: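 Wild-type HepG2 cells, 2,000/well, settled 5 hr at 37 C and 5% CO2, then compound-treated for 17 hr; caspase-3/7 activity read by luminescent Caspase-Glo 3/7 after 30 min at room temperature.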

[13] = Caspase-3/7 induction in CHO-K1 cells by small molecules, qHTS cell viability counter screen (AID 1346979); note: nearly all actives have a fitted effect of over 35% in size
Procedure, shortened: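 Wild-type CHO-K1 cells were seeded at 1,500 per well, rested 5hr at 37 C, then exposed to compounds in DMSO. After 16hr, CellTiter-Fluor reagent was added and fluorescence read 1hr later as the viability measure.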

[14] = Caspase-3/7 induction in HepG2 cells by small molecules, qHTS cell viability counter screen (AID 1346981); note: series mostly up to about 92 µM; nearly all actives have a fitted effect of over 30% in size
Procedure, shortened: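 After a 5-hr attachment period at 37 C and 5% CO2, wild-type HepG2 cells received compounds in DMSO. Sixteen hours later CellTiter-Fluor was dispensed and the fluorescent signal quantified after a further hour.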

[15] = molecular target: Nuclear receptor subfamily 1 group I member 2 (Homo sapiens) (UniProt O75469); assay: Human pregnane X receptor (PXR) small molecule agonists, qHTS assay (AID 1346982); note: nearly all actives have a fitted effect of over 35% in size; note: potency is the fitted concentration of half-maximal effect
Procedure, shortened: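 Tox21 qHTS; PXR-Luc HepG2; compounds pinned from DMSO; 24 hr, 37 C; ONE-Glo luciferase detection, 30 min room temperature.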

[16] = molecular target: Cytochrome P450 2D6 (Homo sapiens) (UniProt P10635); assay: Cytochrome P450 Family 2 Subfamily D Member 6 (CYP2D6) small molecule antagonists: luciferase reporter qHTS assay (AID 1671196); note: nearly all actives have a fitted effect of over 50% in size; note: potency is the fitted concentration of half-maximal effect
Procedure, shortened: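 Room-temperature luminescent CYP2D6 activity assay: compound preincubated 10 min with enzyme–substrate mix, NADPH-initiated reaction 1 h, detection reagent 20 min before reading.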

[17] = molecular target: Cytochrome P450 2C19 (Homo sapiens) (UniProt P33261); assay: Cytochrome P450 Family 2 Subfamily C Member 19 (CYP2C19) small molecule antagonists: luciferase reporter qHTS assay (AID 1671197); note: nearly all actives have a fitted effect of over 65% in size; note: potency is the fitted concentration of half-maximal effect
Procedure, shortened: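 Light output is proportional to CYP2C19 activity: proluciferin substrate is converted to luciferin, then detected by a luciferin detection reagent that also stops the 1 h, 37C NADPH-driven reaction. Ketoconazole serves as positive control.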

[18] = Caspase-3/7 induction in CHO-K1 cells by small molecules, qHTS assay (AID 1346980); note: nearly all actives have a fitted effect of over 15% in size
Procedure, shortened: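 Wild-type CHO-K1 cells exposed to compounds for 17hr at 37 C, 5% CO2. Caspase-3/7 activity then measured by Caspase-Glo 3/7 luminescence after 30min at room temperature.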

[19] = molecular target: Nuclear receptor subfamily 1 group I member 2 (Rattus norvegicus) (UniProt Q9R1A7); assay: Rat pregnane X receptor (rPXR) activation by small molecules, qHTS assay (AID 1346983); conditions: rPXR luciferase reporter cells, One-Glo luminescence, 24 h; stronger effect = higher value; note: nearly all actives have a fitted effect of over 20% in size
Procedure, shortened: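 Cell-based rPXR activation assay: rPXR cells, 2,000 per well, rested 5hr at 37 C, then exposed to compounds in DMSO for 24 hr at 37 C. Luciferase activity read by One-Glo luminescence after 30 min at room temperature.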

[20] = molecular target: Nuclear receptor subfamily 1 group I member 2 (Homo sapiens) (UniProt O75469); assay: Human pregnane X receptor (PXR) activation by small molecules, qHTS assay (AID 1346985); note: nearly all actives have a fitted effect of over 40% in size
Procedure, shortened: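 DPX-2 cells (HepG2 co-transfected with a PXR response element and a CYP3A4-promoter luciferase construct) were seeded at 2,000 per well, rested 5 hr at 37C, then exposed to DMSO-dissolved compounds for 24 hr. Activation was read as luciferase luminescence.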

Chain of Cytochrome P450 2D6 (Homo sapiens) (P10635 whole entry, looked up): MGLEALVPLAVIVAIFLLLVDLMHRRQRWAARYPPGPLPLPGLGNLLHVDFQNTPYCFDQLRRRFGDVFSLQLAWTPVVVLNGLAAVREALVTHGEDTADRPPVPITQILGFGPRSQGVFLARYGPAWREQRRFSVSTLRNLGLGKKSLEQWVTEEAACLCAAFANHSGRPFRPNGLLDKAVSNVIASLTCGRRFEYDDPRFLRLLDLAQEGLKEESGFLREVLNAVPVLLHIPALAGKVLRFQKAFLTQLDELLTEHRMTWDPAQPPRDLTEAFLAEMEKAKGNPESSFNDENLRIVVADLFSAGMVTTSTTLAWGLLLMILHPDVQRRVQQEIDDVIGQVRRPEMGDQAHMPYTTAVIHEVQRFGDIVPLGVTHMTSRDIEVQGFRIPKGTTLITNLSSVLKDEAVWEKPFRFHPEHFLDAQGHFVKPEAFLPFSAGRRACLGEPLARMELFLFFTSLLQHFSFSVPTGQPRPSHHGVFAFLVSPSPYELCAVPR
Chain of Cytochrome P450 2C19 (Homo sapiens) (P33261 whole entry, looked up): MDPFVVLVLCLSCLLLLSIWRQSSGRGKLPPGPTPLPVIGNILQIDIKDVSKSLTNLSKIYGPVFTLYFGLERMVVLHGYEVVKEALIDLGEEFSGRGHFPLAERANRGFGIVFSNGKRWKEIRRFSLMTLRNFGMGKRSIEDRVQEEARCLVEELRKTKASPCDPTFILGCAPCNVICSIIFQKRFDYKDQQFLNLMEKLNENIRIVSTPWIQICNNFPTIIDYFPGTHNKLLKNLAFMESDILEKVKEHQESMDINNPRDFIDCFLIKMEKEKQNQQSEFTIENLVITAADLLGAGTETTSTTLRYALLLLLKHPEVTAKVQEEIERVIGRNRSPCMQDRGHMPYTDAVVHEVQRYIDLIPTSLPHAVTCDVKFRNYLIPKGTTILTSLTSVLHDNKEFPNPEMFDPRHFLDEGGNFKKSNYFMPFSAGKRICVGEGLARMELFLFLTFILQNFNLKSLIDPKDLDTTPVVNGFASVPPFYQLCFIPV
Chain of Nuclear receptor subfamily 1 group I member 2 (Homo sapiens) (O75469 whole entry, looked up): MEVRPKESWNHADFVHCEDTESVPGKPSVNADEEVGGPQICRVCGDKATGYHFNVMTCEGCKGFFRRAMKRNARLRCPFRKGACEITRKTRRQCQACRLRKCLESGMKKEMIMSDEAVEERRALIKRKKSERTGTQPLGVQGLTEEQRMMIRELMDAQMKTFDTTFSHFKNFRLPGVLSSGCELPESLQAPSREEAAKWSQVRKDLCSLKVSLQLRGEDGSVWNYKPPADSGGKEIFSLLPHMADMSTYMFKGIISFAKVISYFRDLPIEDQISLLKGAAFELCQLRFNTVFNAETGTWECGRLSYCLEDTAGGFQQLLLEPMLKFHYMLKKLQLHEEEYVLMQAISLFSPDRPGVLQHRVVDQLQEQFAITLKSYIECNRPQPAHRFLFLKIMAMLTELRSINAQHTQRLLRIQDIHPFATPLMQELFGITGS
Chain of Thyrotropin-releasing hormone receptor (Homo sapiens) (P34981 whole entry, looked up): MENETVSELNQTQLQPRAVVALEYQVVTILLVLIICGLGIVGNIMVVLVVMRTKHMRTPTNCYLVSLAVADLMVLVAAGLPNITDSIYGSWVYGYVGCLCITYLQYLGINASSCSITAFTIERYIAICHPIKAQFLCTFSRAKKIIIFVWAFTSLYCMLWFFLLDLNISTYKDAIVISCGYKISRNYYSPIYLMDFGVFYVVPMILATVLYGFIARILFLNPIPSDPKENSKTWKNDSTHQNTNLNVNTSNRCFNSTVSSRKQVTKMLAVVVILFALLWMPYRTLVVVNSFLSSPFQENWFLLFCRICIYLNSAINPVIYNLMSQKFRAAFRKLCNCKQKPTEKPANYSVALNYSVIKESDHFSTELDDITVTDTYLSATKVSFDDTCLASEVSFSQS
Chain of Progesterone receptor (Homo sapiens) (P06401 whole entry, looked up): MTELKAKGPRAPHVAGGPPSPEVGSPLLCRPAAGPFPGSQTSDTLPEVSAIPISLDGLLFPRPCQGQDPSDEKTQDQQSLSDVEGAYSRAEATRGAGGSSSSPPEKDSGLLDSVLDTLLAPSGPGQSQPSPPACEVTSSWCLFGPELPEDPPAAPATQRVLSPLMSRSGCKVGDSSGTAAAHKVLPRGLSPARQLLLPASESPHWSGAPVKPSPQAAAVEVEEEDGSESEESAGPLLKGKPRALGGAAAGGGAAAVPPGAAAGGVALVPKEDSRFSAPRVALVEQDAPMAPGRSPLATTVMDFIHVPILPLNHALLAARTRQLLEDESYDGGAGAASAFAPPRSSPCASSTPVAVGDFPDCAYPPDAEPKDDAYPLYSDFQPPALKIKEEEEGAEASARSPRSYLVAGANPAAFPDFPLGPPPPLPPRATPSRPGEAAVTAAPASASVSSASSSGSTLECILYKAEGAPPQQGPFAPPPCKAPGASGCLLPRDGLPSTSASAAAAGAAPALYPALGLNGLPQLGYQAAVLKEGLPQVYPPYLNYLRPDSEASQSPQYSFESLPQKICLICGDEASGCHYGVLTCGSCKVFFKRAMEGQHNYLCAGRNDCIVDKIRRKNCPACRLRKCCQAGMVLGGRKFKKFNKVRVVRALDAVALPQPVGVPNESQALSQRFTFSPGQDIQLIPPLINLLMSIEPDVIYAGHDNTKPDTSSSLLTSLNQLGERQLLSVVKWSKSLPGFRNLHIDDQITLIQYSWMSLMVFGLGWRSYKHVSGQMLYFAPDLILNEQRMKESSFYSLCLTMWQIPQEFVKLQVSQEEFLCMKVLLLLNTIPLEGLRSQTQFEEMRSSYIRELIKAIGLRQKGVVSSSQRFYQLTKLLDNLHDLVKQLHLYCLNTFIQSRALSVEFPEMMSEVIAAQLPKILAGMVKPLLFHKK
Chain of Nuclear receptor subfamily 1 group I member 2 (Rattus norvegicus) (Q9R1A7 whole entry, looked up): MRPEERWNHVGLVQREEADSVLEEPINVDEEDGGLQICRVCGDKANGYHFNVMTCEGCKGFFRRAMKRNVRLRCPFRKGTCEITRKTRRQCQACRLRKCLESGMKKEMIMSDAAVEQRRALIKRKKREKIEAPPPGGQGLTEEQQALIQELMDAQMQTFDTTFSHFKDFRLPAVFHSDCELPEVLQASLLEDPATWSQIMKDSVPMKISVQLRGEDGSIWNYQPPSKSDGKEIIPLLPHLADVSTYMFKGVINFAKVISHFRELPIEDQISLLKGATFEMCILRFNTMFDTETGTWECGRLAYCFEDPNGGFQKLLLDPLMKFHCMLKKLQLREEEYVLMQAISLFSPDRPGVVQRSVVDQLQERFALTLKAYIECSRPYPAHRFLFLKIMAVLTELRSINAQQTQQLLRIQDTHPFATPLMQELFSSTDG

Row | SMILES | Potency [1] | Potency [2] | Potency [3] | Potency [4] | Potency [5] | Potency [6] | Potency [7] | outcome [8] | Potency [9] | Potency [10] | Potency [11] | Potency [12] | Potency [13] | Potency [14] | Potency [15] | Potency [16] | Potency [17] | Potency [18] | max activation [19] [%] | Potency [20]
1 | Cc1occc(=O)c1OC(=O)C(C)C | inactive | inactive | inactive | inactive | inactive | inactive | inactive | inactive | inactive | inactive | inactive | inactive | inactive | inactive | inactive | inactive | inactive |  |  | 
2 | COC(=O)c1cccc(C(=O)OC)c1 | inactive | inactive | inactive | inactive | inactive | inactive | inactive | inactive | inactive | inactive | inactive | inactive | inactive | inactive | inactive | inactive | inactive | inactive |  | 
3 | CCC(=O)/C=C/C1C(C)=CCCC1(C)C (stereo unspecified) | inactive | inactive | inactive | inactive | inactive | inactive | inactive |  | inactive | inactive | inactive | inactive | inactive | inactive | 34.5 µM (active) | inactive | 44.9 µM (active) and 15.9 µM (active) | inactive |  | 
4 | CC1COC(=O)O1 (stereo unspecified) | inactive | inactive | inactive | inactive | inactive | inactive | inactive |  | inactive | inactive | inactive | inactive | inactive | inactive | inactive | inactive | inactive | inactive |  | 
5 | C=CS(=O)(=O)O | inactive | inactive | inactive | inactive | inactive | inactive | inactive | inactive | inactive | inactive | inactive | inactive | inactive | inactive | inactive |  |  | inactive |  | 
6 | CC1=C(C=O)C(C)(C)CC=C1 | inactive | inactive | inactive | inactive | inactive | inactive | inactive | inactive | inactive | inactive | inactive | inactive | inactive | inactive | inactive | inactive |  | inactive |  | 
7 | Cc1cccc2n[nH]nc12 | inactive | inactive | inactive | inactive | inactive | inactive | inactive | inactive | inactive | inactive | inactive | inactive | inactive | inactive |  | inactive |  |  |  | 
8 | COc1ccc(Cc2cnc(N)nc2N)cc1OC | inactive | inactive | inactive | inactive | inactive | inactive | inactive |  | inactive | inactive | inactive | inactive | inactive | inactive | inactive | inactive | inactive | inactive | 10.3 | inactive
9 | CCCC(=O)c1ccccc1 | inactive | inactive | inactive | inactive | inactive | inactive | inactive | inactive | inactive | inactive | inactive | inactive | inactive | inactive | inactive | 31.7 µM (active) | inactive | inactive |  | 
10 | O=C(O)CP(=O)(O)O | inactive | inactive | inactive | inactive | inactive | inactive | inactive | inactive |  |  | inactive | inactive | inactive | inactive | inactive | inactive | inactive | inactive |  | 
11 | CCN1CCCC1CNC(=O)c1cc(S(=O)(=O)CC)c(N)cc1OC (stereo unspecified) | inactive | inactive | inactive | inactive | inactive | inactive | inactive | inactive | inactive | inactive | inactive | inactive | inactive | inactive | inactive | 9.77 µM (active) | inactive | inactive |  | 
12 | NCCCCCC(=O)O | inactive | inactive | inactive | inactive | inactive | inactive | inactive |  | inactive | inactive | inactive | inactive | inactive | inactive | inactive | inactive | inactive |  | 1.85 | inactive
13 | CCCCC/C=C/CC1CC(=O)OC1=O (stereo unspecified) | inactive | inactive | inactive | inactive | inactive | inactive | inactive |  | inactive | inactive | inactive | inactive |  | inactive | inactive | inactive |  | inactive |  | 
